Assay results from PubChem BioAssay AID2315 (National Center for Advancing Translational Sciences (NCATS), 2010).
About 27,000 (9.3%) of roughly 290,000 compounds were called active. Rule as the data show it: active = inhibition mostly above about 28% (no sharp cut-off); inactive = mostly below about 43%. For the sample, actives were picked, then their nearest neighbours and some compounds at random.

Assay: A qHTS for Small Molecule Inhibitors of Shiga Toxin; also: 0% is about no effect
Details: Vero cells, Shiga toxin protein synthesis inhibition reporter; at 38.7 µM, stronger effect = higher value

| Compound | inhibition |
| --- | --- |
| CN(CC(=O)N1CCN(c2ccccc2)CC1)S(=O)(=O)c1cccs1 | 63.8% (active) |
| Cc1nc2cc(NC(=O)NC3CC3)ccc2n1C | 27.2% (inactive) |
| O=C(CN1CCN(C(=O)C2CCCO2)CC1)Nc1c(Cl)cccc1Cl (stereo unspecified) | -6.84% (inactive) |
| CC(C)CC(=O)Nc1nnc(S(=O)(=O)N(C)c2ccc(Cl)cc2)s1 | -4.79% (inactive) |
| CCN(Cc1ccccc1)C(=O)CN1C(=S)NC(C)(C)CC1C (stereo unspecified) | -3.94% (inactive) |
| CC(C)[C@H](NC(=O)N1c2ccccc2NC(=O)[C@@H]1C(C)C)C(=O)N[C@H](C(=O)O)c1ccccc1 | 3.44% (inactive) |
| CCOC(=O)CSc1nnc(CNc2ccc(F)cc2)o1 | -20.4% (inactive) |
| COC(=O)CSc1nccc(-c2cccs2)n1 | 46.2% (inactive) |
| COc1ccc(NS(=O)(=O)c2cc(C(=O)Nc3ccccc3C(=O)O)ccc2C)cc1 | -9.69% (inactive) |
| Cn1cc(S(=O)(=O)Nc2ccc(Cl)cc2Cl)c(=O)n(C)c1=O | -4.85% (inactive) |
| Cc1nc(SCC(=O)Nc2cc(C)on2)c2c(C)c(C)sc2n1 | 12.3% (inactive) |
| Cc1ccc(Nc2nc(C)cc(C)c2C(N)=O)cc1 | -8.95% (inactive) |
| NC(=O)Cc1ccc2sc(-c3ccccc3)nc2c1 | 79.9% (active) |
| O=C(Cc1ccc(F)cc1)NC1CCCC1 | -4.53% (inactive) |
| Cc1cc(C)n(CC(O)COc2ccc(C(C)(C)C)cc2)n1 (stereo unspecified) | -1.13% (inactive) |
| Brc1ccc2nc(N3CCCC3)sc2c1 | 133% (active) |
| CCCOc1ccc(NC(=O)C2CCCNC2=O)cc1 (stereo unspecified) | 25.7% (inactive) |
| O=C(Nc1cccnc1)c1noc2c1CCCCC2 | 29% (active) |
| Cc1cccc(N2CCN(C(=O)CCS(=O)(=O)c3ccc4c(c3)NC(=O)C(C)S4)CC2)c1C (stereo unspecified) | -11.3% (inactive) |
| CCC(NC(=O)C1CCCC1)c1ccc(C)cc1 (stereo unspecified) | -3.88% (inactive) |
| O=C(OCC(=O)N1CCN(C(=O)c2ccco2)CC1)c1cccc(O)c1 | 18.4% (inactive) |
| NC(=O)C1CCN(C(=O)c2ccc3c(=O)n(Cc4cccc(Br)c4)c(=S)[nH]c3c2)CC1 | 0.712% (inactive) |
| CC(=O)c1ccc(N2CCN(CC(O)c3ccccc3)CC2)cc1 (stereo unspecified) | 26.5% (inactive) |
| CCOC(=O)c1ccccc1NC(=O)COC(=O)CCC(=O)N1CCOCC1 | -9.24% (inactive) |

| Compound | inhibition |
| --- | --- |
| CCCN(CCC)c1ccc(C(O)c2nnc(-c3ccccc3)o2)cc1 (stereo unspecified) | 29.6% (inactive) |
| Cc1ccc(-n2c(C)nnc2SCC(=O)NC2CC2)cc1 | -29.3% (inactive) |
| Cn1c(=NC(=O)c2cnccn2)sc2ccccc21 | 48.7% (active) |
| CCN(CC(=O)Nc1ccc(C)c(S(=O)(=O)N(C)C)c1)Cc1ccccc1 | 12.4% (inactive) |
| O=C(Nc1nnc(S(=O)(=O)N2CCOCC2)s1)c1cccc(Br)c1 | 31.4% (active) |
| O=C(O)CCCCCCCCc1cn(CN2C(=O)c3ccccc3C2=O)nn1 | -8.38% (inactive) |
| Cn1cc([N+](=O)[O-])c(C(=O)Nc2cnn(Cc3ccc(F)cc3)c2)n1 | 7.88% (inactive) |
| CCOCCCNC(=O)C1(O)c2cc(Br)ccc2NC(=O)N1c1ccc(C)c(C)c1 (stereo unspecified) | -7.51% (inactive) |
| Cc1ccccc1NC(=S)NNC(=O)c1cccc(Br)c1 | 48.8% (inactive) |
| CCCc1nnc(SCC(=O)Nc2ccc(C(=O)OCC)cc2)o1 | 32.8% (inactive) |
| CCOc1ccc(-n2c(SCC(=O)Nc3cc(C(=O)O)ccc3Cl)nc3ccccc3c2=O)cc1 | 3.55% (inactive) |
| CCc1nc2ccc(C(=O)N3CCN(c4cccc(Cl)c4)CC3)cc2nc1CC | -14% (inactive) |
| O=C(/C=C/c1ccc2c(c1)OCO2)NCc1cn2cc(Cl)ccc2n1 | 21.3% (inactive) |
| O=C1/C(=C/c2ccc(F)cc2)SC(=S)N1CCCC(=O)N1CCCCC1CCO (stereo unspecified) | -4.46% (inactive) |
| O=C(NCCCn1ccnc1)c1cc(Br)c(Br)s1 | -8.29% (inactive) |
| Cc1occc1C(=O)Nc1nnc(C2CCCCC2)s1 | 60.1% (active) |
| COc1ccc(CNC(=O)c2cc(C(=O)C3CC3)c[nH]2)cc1 | 27.9% (inactive) |
| COc1ccc(C(=O)CCC(=O)Nc2cccnc2)c(OC)c1 | -20.3% (inactive) |
| Cc1cccc(-n2cnc(C(=O)Nc3cccnc3)c2)n1 | 101% (active) |
| COc1cc2c(cc1OC)C(/C=C/c1ccco1)=NCC2 | -7.71% (inactive) |
| O=C(NCCCn1ccnc1)C(=O)c1cn(CC(=O)N2CCCCCC2)c2ccccc12 | -6.62% (inactive) |
| Cc1cc2ccccn2c1C(=O)c1cccc(F)c1 | 21% (inactive) |
| Cc1cccc(NC(=O)COc2ccccc2C)n1 | 99.9% (active) |
| CC(C)(C)C(=O)c1cnc(Nc2ccccc2)s1 | 87% (active) |

| Compound | inhibition |
| --- | --- |
| O=C(Nc1c2c(nn1-c1cccc(Cl)c1)CS(=O)(=O)C2)c1cccs1 | 2.33% (inactive) |
| C=CCn1c(=NC(=O)c2ccc(S(=O)(=O)N3CCCC3)cc2)sc2cc(NC(C)=O)ccc21 | -8.21% (inactive) |
| CC(C)[C@H](NC(=O)OCc1ccccc1)C(=O)OCc1ccccc1 | 25.1% (inactive) |
| O=C(COc1ccc2ccc(=O)oc2c1)NCC(O)c1ccccc1 (stereo unspecified) | -18.4% (inactive) |
| CC(CC(=O)N1CCN(c2ccccc2)CC1)S(=O)(=O)c1ccc2c(c1)NC(=O)CS2 (stereo unspecified) | 1.51% (inactive) |
| O=C(O)c1ccccc1-c1ccccc1C(=O)Nc1nccs1 | 16.1% (inactive) |
| Cc1nonc1NC(=O)CSc1nc2ccccc2cc1C#N | 41.1% (inactive) |
| CCOc1ccc2nc(Nc3nc4ccc(NC(C)=O)cc4s3)sc2c1 | 50.5% (inactive) |
| Cc1[nH][nH]c(=O)c1C(c1ccc2c(c1)OCO2)c1c(C)[nH][nH]c1=O | -5.46% (inactive) |
| CSCCC(NS(=O)(=O)c1ccccc1F)C(=O)N1CC=C(c2ccccc2)CC1 (stereo unspecified) | -9.3% (inactive) |
| Cc1cc(S(=O)(=O)NC2CCCC2)ccc1-n1cnnn1 | -8.85% (inactive) |
| O=C(NNC(=S)Nc1ccc(F)cc1)[C@H]1C[C@@H]1c1ccccc1 | -8.83% (inactive) |
| c1n[nH]c(NCc2ccc3c(c2)OCO3)n1 | -23.7% (inactive) |
| Cc1ccc2nc(/C(C#N)=C\c3ccc(OC(=O)c4cccs4)cc3)[nH]c2c1 | 52.8% (active) |
| CC1CN(C(=O)CCC(=O)NCc2cccnc2)c2ccccc2O1 (stereo unspecified) | -5.3% (inactive) |
| COc1ccc(CCn2c(=N)c(C(=O)NCC3CCCO3)cc3c(=O)n4cccc(C)c4nc32)cc1OC (stereo unspecified) | 2.54% (inactive) |
| COC(=O)N/N=C/c1cn(CCCOc2ccc(C)cc2)c2ccccc12 | 37.2% (active) |
| COc1ccc(C)cc1Nc1n[n+](-c2ccccc2)c(-c2cccc(Cl)c2Cl)s1 | -3.92% (inactive) |
| Cc1c(CCC(=O)O)c(=O)oc2cc3occ(-c4ccccc4)c3cc12 | -11.6% (inactive) |
| CC(=O)c1ccc(N2Cc3ccccc3C2)cc1 | 79.3% (active) |
| CC(C)n1c(COc2ccccc2)nc2ccccc21 | -5.6% (inactive) |
| COc1ccc(Cl)cc1C(=O)NNC(=S)NC1CCCC1 | -7.04% (inactive) |
| O=C(CN1CCSCC1)N/N=C/c1ccc(Cl)cc1 | 29.2% (inactive) |
| CC(C)(C)c1ccc(C(=O)NCCC(=O)NCc2ccco2)cc1 | 6.3% (inactive) |

| Compound | inhibition |
| --- | --- |
| Cc1cccc(C)c1NC(=O)CS(=O)CC(=O)N1CCN(c2ccccc2)CC1 (stereo unspecified) | -9.06% (inactive) |
| COc1ccc(Nc2nnc(C)c3ccccc23)cc1 | 106% (active) |
| Cc1cccnc1CCNC(=O)C1CCC(=O)N(Cc2cccc(F)c2)C1 (stereo unspecified) | -6.16% (inactive) |
| Fc1ccc(-c2ccc(-c3nn4c(-c5ccco5)nnc4s3)o2)cc1 | 26.5% (active) |
| COc1ccc(NC(=O)CCCC2CCCCC2)c(OC)c1 | 72.3% (active) |
| CCOC(=O)c1c(-c2ccccc2)csc1NC(=S)NC(=O)c1ccccc1 | -2.96% (inactive) |
| CCCN(CCC)C(=S)Nc1cc(C(=O)OC)ccc1C(=O)OC | -14.3% (inactive) |
| COC(=O)c1c(NC(C)=O)sc(C(=O)Nc2ccccc2OC)c1C | -23.1% (inactive) |
| CCOc1ccc(C2/C(=C(/O)c3ccc4c(c3)CC(C)O4)C(=O)C(=O)N2CCCn2ccnc2)cc1 (stereo unspecified) | 14.2% (inactive) |
| CC1Sc2ccc(S(=O)(=O)CCC(=O)NCc3ccccc3Cl)cc2NC1=O (stereo unspecified) | 11.4% (inactive) |
| COC(CNC(=O)c1ccc2c(c1)ncn2-c1cc(C)cc(C)c1)OC | 4.27% (inactive) |
| Cc1ccc(-c2cc(C(=O)Nc3nn[nH]n3)c3ccccc3n2)c(C)c1 | -11.6% (inactive) |
| Cc1c2cnn(CC(=O)NCc3ccccn3)c(=O)c2c(C)n1Cc1ccc(Cl)cc1 | -4.19% (inactive) |
| COc1ccc(CNc2nc3c(c(=O)[nH]c(=O)n3C)n2Cc2ccccc2)cc1 | -4.35% (inactive) |
| Cc1nc(NC(=O)C2CCCCC2)sc1C | 61.6% (active) |
| COCCCNS(=O)(=O)c1cccc(S(=O)(=O)c2cccc(S(=O)(=O)NCCCOC)c2)c1 | -4.92% (inactive) |
| CCn1c(SCC(=O)c2ccc(Cl)s2)nnc1-c1cccs1 | 73.6% (active) |
| CN(C)C(=S)Nc1ccc(Br)cc1Cl | 23.8% (inactive) |
| COc1ccc(NC(=O)N2CCC3(CC2)OCCO3)c(OC)c1 | 13.6% (inactive) |
| CN(C)c1ccc(/C=N/NC(=O)c2ccc(Cn3cc(Br)cn3)o2)cc1 | 73.5% (active) |
| COc1ccc(NC(=O)NCCN2CCN(c3ccc(C)cc3)CC2)c(Cl)c1 | -4.91% (inactive) |
| COc1cc(C)c(C)cc1S(=O)(=O)N1CCCc2ccccc21 | 16.5% (inactive) |
| O=C(COC(=O)CNC(=O)c1ccccc1F)NCC(F)(F)F | 16.2% (inactive) |
| Cc1ccc(-c2csc(NC(=O)Cn3[nH]c(=O)c4ccccc4c3=O)n2)cc1 | 42.6% (inactive) |
